Where “and” joins values, the source holds several entries; their conditions need not be identical. Equal values may be shown once. Screen size: about 5,500 compounds; about 2,000 (36%) were called active. Inconclusive results (about 18%) are left out. Rule as the data show it: active = normalized growth mostly below about 0.91 (no sharp cut-off); inconclusive = no clear call, values can overlap the other calls; inactive = mostly above about 0.92. The list shows a part of the results.
Assay: chemical genetic growth profiling, strain panel (AID 1159580);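 also: tested at 20 µM; growth read once vehicle control cultures reached saturation at 30 °C; 1 = growth at the plate median or of vehicle wells; lower values mean less growth of the strain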
Details: S. cerevisiae deletion strains, growth OD
[1] = locus YAL013W, strain DEP1, hits give low values
[2] = locus YBR229C, strain ROT2, hits give low values
[3] = locus YDL101C, strain DUN1, hits give low values
[4] = locus YDR150W, strain NUM1, hits give low values
[5] = locus YEL061C, strain CIN8, hits give low values
[6] = locus YGR078C, strain PAC10, hits give low values
[7] = locus YHR030C, strain SLT2, hits give low values
[8] = locus YHR087W, strain rtc3, hits give low values
[9] = locus YJR043C, strain POL32, hits give low values
[10] = locus YJR075W, strain HOC1, hits give low values
[11] = locus YKL190W, strain CNB1, hits give low values
[12] = locus YLR039C, strain RIC1, hits give low values
[13] = locus YLR058C, strain SHM2 (second series), hits give low values
[14] = locus YLR085C, strain ARP6, hits give low values
[15] = locus YLR262C, strain YPT6, hits give low values
[16] = locus YML094W, strain GIM5, hits give low values
[17] = locus YMR219W, strain ESC1, hits give low values
[18] = locus YMR263W, strain SAP30, hits give low values
[19] = locus YMR307W, strain GAS1, hits give low values
[20] = locus YNL153C, strain GIM3, hits give low values
[21] = locus YNL298W, strain CLA4 (second series), hits give low values
[22] = locus YNL322C, strain KRE1, hits give low values
[23] = locus YNR030W, strain Alg12, hits give low values
[24] = locus YOL006C, strain TOP1, hits give low values
[25] = locus YPL055C, strain LGE1, hits give low values
[26] = locus YPL241C, strain CIN2, hits give low values
[27] = locus YPR135W, strain CTF4, hits give low values

Measured: normalized growth

CCOC(=O)c1ccc(NC(=S)N2CCOCC2)cc1
inactive: [1] 1.01 | [2] 0.979 | locus YCL061C, strain MRC1, hits give low values 0.939 | [3] 0.978 | [4] 0.945 | [5] 0.985 | [6] 0.99 | [7] 0.956 | [8] 0.974 | [9] 0.962 | [10] 0.947 | [11] 1.01 | [12] 1 | [13] 1.02 | [14] 0.991 | [15] 1 | [16] 0.978 | [17] 0.999 | [18] 0.933 | [19] 0.965 | [20] 0.982 | [21] 0.951 | [22] 1.01 | [23] 1.01 | [24] 0.805 | [25] 0.888 | [26] 0.988 | [27] 0.972

CCOC(=O)CCC(C#N)(c1ccc(Cl)cc1)N1CCOCC1 (centres undefined)
inactive: [1] 0.99 | [2] 0.997 | [3] 1.04 | [4] 1.05 | [5] 1 | [6] 1.01 | [7] 0.979 | [8] 0.978 | [9] 1.02 | [10] 1.01 | [12] 1.11 | [13] 0.982 | [14] 0.962 | [15] 1.01 | [16] 0.99 | [17] 0.983 | [18] 1.02 | [20] 0.993 | [21] 0.996 | [22] 0.988 | [23] 0.985 | [24] 0.904 | [25] 0.943 | [26] 0.992 | [27] 1.01

COc1cc2c(cc1OC)C(C)NCC2 (centres undefined)
inactive: [1] 0.996 | locus YAL021C, strain ccr4, hits give low values 0.967 | locus YAL026C, strain drs2, hits give low values 0.959 | locus YAL030W, strain snc1, hits give low values 0.985 | locus YBL061C, strain skt5, hits give low values 0.97 | locus YBR009C, strain hhf1, hits give low values 0.965 | locus YBR021W, strain FUR4, hits give low values 0.995 | locus YBR023C, strain chs3, hits give low values 0.957 | locus YBR171W, strain sec66, hits give low values 0.958 | [2] 0.995 | locus YBR231C, strain swc5, hits give low values 0.982 | locus YBR279W, strain paf1, hits give low values 0.989 | locus YCL011C, strain gbp2, hits give low values 0.979 | locus YCL016C, strain dcc1, hits give low values 1 | locus YCL029C, strain bik1, hits give low values 0.979 | locus YCL069W, strain vba3, hits give low values 0.962 | locus YCR088W, strain abp1, hits give low values 0.982 | locus YDL005C, strain med2, hits give low values 0.976 | locus YDL035C, strain GPR1, hits give low values 1 | locus YDL040C, strain nat1, hits give low values 0.984 | locus YDL074C, strain BRE1, hits give low values 1 | [3] 0.996 | locus YDL185W, strain tfp1, hits give low values 0.986 | locus YDL192W, strain arf1, hits give low values 0.98 | locus YDR001C, strain nth1, hits give low values 0.988 | locus YDR069C, strain doa4, hits give low values 0.921 | locus YDR101C, strain arx1, hits give low values 0.979 | locus YDR137W, strain rgp1, hits give low values 0.977 | [4] 1.01 | locus YDR159W, strain sac3, hits give low values 0.927 | locus YDR162C, strain NBP2, hits give low values 1.02 | locus YDR195W, strain ref2 0.963 | locus YDR297W, strain sur2, hits give low values 1 | locus YDR318W, strain mcm21, hits give low values 0.986 | locus YDR334W, strain swr1, hits give low values 0.951 | locus YDR335W, strain msn5, hits give low values 0.971 | locus YDR388W, hits give low values 0.978 | locus YDR392W, strain spt3, hits give low values 0.992 | locus YDR502C, strain sam2, hits give low values 0.981 | locus YEL003W, strain gim4, hits give low values 0.976 | locus YEL037C, strain rad23, hits give low values 0.968 | locus YEL061C, strain CIN8 (second series), hits give low values 0.966 | [5] 0.995 | locus YER015W, strain faa2, hits give low values 0.976 | locus YER016W, strain bim1, hits give low values 0.983 | locus YER110C, hits give low values 0.963 | locus YER111C, strain swi4, hits give low values 0.959 | locus YER155C, strain BEM2 (second series), hits give low values 0.985 | locus YER155C, strain BEM2, hits give low values 0.99 | locus YER167W, strain BCK2, hits give low values 0.994 | locus YFR010W, strain ubp6, hits give low values 0.945 | locus YGL078C, strain dbp3, hits give low values 0.982 | locus YGL086W, strain mad1, hits give low values 0.982 | locus YGL167C, strain pmr1, hits give low values 0.969 | locus YGL173C, strain kem1, hits give low values 0.97 | locus YGL227W, strain vid30, hits give low values 0.985 | locus YGL240W, strain doc1, hits give low values 0.986 | locus YGL248W, strain PDE1, hits give low values 1 | locus YGL253W, strain hxk2, hits give low values 0.961 | [6] 1.02 | locus YGR135W, strain pre9, hits give low values 0.959 | locus YGR252W, strain gcn5, hits give low values 0.996 | locus YHR013C, strain ard1, hits give low values 0.961 | locus YHR027C, strain rpn1, hits give low values 0.976 | [7] 0.993 and 1.04 | locus YHR079C, strain IRE1 (second series), hits give low values 0.979 | locus YHR079C, strain IRE1, hits give low values 1.03 | locus YHR094C, strain hxt1, hits give low values 0.985 | locus YHR129C, strain ARP1, hits give low values 1 | locus YHR142W, strain chs7, hits give low values 0.988 | locus YHR200W, strain rpn10, hits give low values 0.98 | locus YIL066C, strain RNR3, hits give low values 1.02 | locus YIL073C, strain SPO22, hits give low values 1.02 | locus YIL125W, strain kgd1, hits give low values 0.981 | locus YIR030C, strain dcg1, hits give low values 0.976 | locus YJL092W, strain hpr5, hits give low values 0.936 | locus YJL095W, strain BCK1 (second series), hits give low values 0.969 | locus YJL095W, strain BCK1, hits give low values 1.02 and 0.99 | locus YJL115W, strain asf1, hits give low values 0.951 | locus YJL129C, strain trk1, hits give low values 0.948 | locus YJL134W, strain LCB3, hits give low values 0.988 | locus YJL154C, strain vps35, hits give low values 0.974 | locus YJL164C, strain tpk1, hits give low values 1.01 | locus YJL166W, strain qcr8, hits give low values 0.977 | locus YJL168C, strain set2, hits give low values 0.978 | locus YJL187C, strain SWE1 (second series), hits give low values 1.01 | locus YJL187C, strain SWE1, hits give low values 0.961 | [9] 1.02 | locus YJR066W, strain TOR1, hits give low values 0.966 | [10] 1.02 | locus YKL009W, strain mrt4, hits give low values 0.984 | locus YKL068W, hits give low values 0.98 | locus YKL085W, strain MDH1 (second series), hits give low values 1.01 | locus YKL085W, strain MDH1, hits give low values 1.01 | locus YKL160W, strain elf1, hits give low values 1.01 | [11] 1 | locus YKR001C, strain vps1, hits give low values 0.982 | locus YKR026C, strain gcn3, hits give low values 0.974 | locus YKR091W, strain srl3, hits give low values 0.987 | locus YLL001W, strain dnm1, hits give low values 0.977 | locus YLL026W, hits give low values 0.986 | locus YLL041C, strain sdh2, hits give low values 0.963 | locus YLR027C, strain aat2, hits give low values 0.966 | [12] 1.02 | locus YLR058C, strain SHM2, hits give low values 0.996 | locus YLR102C, strain apc9, hits give low values 0.991 | locus YLR113W, strain HOG1, hits give low values 1.01 | locus YLR221C, strain rsa3, hits give low values 0.989 | locus YLR258W, strain gsy2, hits give low values 0.978 | locus YLR262C, strain YPT6 (second series), hits give low values 0.964 | [15] 1.05 | locus YLR268W, strain sec22, hits give low values 0.987 | locus YLR320W, strain mms22, hits give low values 0.997 | locus YLR330W, strain CHS5, hits give low values 0.991 | locus YLR342W, strain FKS1 (second series), hits give low values 0.999 | locus YLR342W, strain FKS1, hits give low values 0.982 | locus YLR357W, strain rsc2, hits give low values 0.94 | locus YLR370C, strain arc18, hits give low values 0.955 | locus YLR371W, strain rom2, hits give low values 0.98 | locus YLR384C, strain iki3, hits give low values 0.996 | locus YLR418C, strain cdc73, hits give low values 0.98 | locus YML016C, strain PPZ1, hits give low values 0.988 | locus YML032C, strain rad52, hits give low values 0.978 | locus YML120C, strain ndi1, hits give low values 0.989 | locus YML124C, strain tub3, hits give low values 0.986 | locus YMR058W, strain fet3, hits give low values 0.972 | locus YMR078C, strain ctf18, hits give low values 0.981 | locus YMR125W, strain sto1, hits give low values 0.933 | locus YMR129W, hits give low values 0.985 | locus YMR205C, strain PFK2, hits give low values 0.989 | locus YMR223W, strain ubp8, hits give low values 0.977 | locus YMR231W, strain pep5, hits give low values 0.964 | [19] 1.03 | locus YNL067W, strain RPL9B, hits give low values 1.02 | locus YNL071W, strain lat1, hits give low values 0.981 | locus YNL128W, strain TEP1, hits give low values 0.998 | [20] 1.02 | locus YNL183C, strain NPR1, hits give low values 0.974 | locus YNL209W, strain ssb2, hits give low values 0.976 | locus YNL233W, strain BNI4, hits give low values 1.02 | locus YNL248C, strain rpa49, hits give low values 0.955 | locus YNL250W, strain rad50, hits give low values 0.972 | locus YNL271C, strain bni1, hits give low values 0.985 | locus YNL298W, strain CLA4, hits give low values 0.972 | locus YNL307C, strain MCK1, hits give low values 0.978 | locus YNL322C, strain KRE1 (second series), hits give low values 0.95 | locus YNR049C, strain mso1, hits give low values 0.952 | locus YNR052C, strain pop2, hits give low values 0.974 | locus YOL012C, strain htz1 0.939 | locus YOL147C, strain pex11, hits give low values 0.989 | locus YOR001W, strain rrp6, hits give low values 0.951 | locus YOR061W, strain CKA2, hits give low values 0.992 | locus YOR069W, strain VPS5, hits give low values 0.987 | locus YOR070C, strain gyp1, hits give low values 0.986 | locus YOR080W, strain dia2, hits give low values 0.982 | locus YOR083W, strain WHI5, hits give low values 1.02 | locus YOR106W, strain vam3, hits give low values 0.998 | locus YOR136W, strain idh2, hits give low values 0.976 | locus YOR144C, strain elg1, hits give low values 0.985 | locus YOR184W, strain ser1, hits give low values 0.998 | locus YOR231W, strain MKK1, hits give low values 1.02 | locus YOR265W, strain rbl2, hits give low values 0.977 | locus YOR270C, strain vph1, hits give low values 0.949 | locus YOR290C, strain snf2, hits give low values 0.997 | locus YOR316C, strain cot1, hits give low values 0.99 | locus YPL051W, strain arl3, hits give low values 0.972 | locus YPL078C, strain atp4, hits give low values 1 | locus YPL106C, strain sse1, hits give low values 0.957 | locus YPL240C, strain hsp82, hits give low values 0.964 | [26] 1 | locus YPL256C, strain CLN2, hits give low values 1.03 | locus YPR119W, strain clb2, hits give low values 0.97 | locus YPR141C, strain kar3, hits give low values 0.987 | locus YPR163C, strain tif3, hits give low values 0.994 | locus YPR167C, strain met16, hits give low values 0.964 | strain wtn01, hits give low values 0.96

Reference: PubChem BioAssay AID1159580 (chemical genetic matrix, 2015)
